# Unmarked numbers belong to inactive results. Calls of active or inactive are those of the source.
# Test: fission yeast growth modulation, primary screen, strain 972, OD600, 24 h, no modulator (AID 1090);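 also: basal condition with compound alone and no growth modifier present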
# Details: S. pombe 972 growth, higher = more signal, called active from +8 up or from −8 down
# Also: test concentration not given here.
row,Compound,z-score
1,CC1CC/C=C\[C@H]2OC34C=CCN(Cn5nnc6ccccc65)C(=O)[C@H]3N(C(C)CO)C(=O)[C@@H]4C2C(=O)O1 (stereo partly specified),0.0528
2,COc1ccc([Si](C)(C)[C@H]2[C@H](CC(=O)N(CCO)Cc3ccccc3)O[C@@]3(C(=O)N(C)c4ccccc43)[C@@H]2C)cc1,-1.24
3,CO[C@H]1COC(=O)[C@H](CCSC)NC(=O)CC=C[C@@H](C)COC(=O)[C@@H](OCc2ccccc2)C=C[C@@H]1C,0.353
4,C=CCOC(=O)[C@@H]1[C@H]2C(=O)O[C@H](c3ccccc3)[C@H](c3ccccc3)N2[C@H](c2ccc(OCCOC(=O)[C@H]3C[C@H]4C(=O)N[C@@H](CCCCNC(C)=O)C(=O)N4[C@H]3c3ccc(O)cc3)cc2)[C@@]12C(=O)Nc1ccc(I)cc12,0.802
5,O=[N+]([O-])c1ccc(C[n+]2ccc3ccc(O)cc3c2)o1,-7.09
6,COCCOC(=O)N1C(=O)[C@@]2(c3cc(C#CC4=CCCCC4)ccc31)[C@H](C(=O)NC[C@H](O)c1ccccc1)[C@H]1C(=O)O[C@H](c3ccccc3)[C@H](c3ccccc3)N1[C@@H]2c1ccccc1OCCO,1.79
7,CCOC(=O)C1=CC[C@@H](c2ccc(-c3ccc(OCc4ccccc4)cc3)c(OC)c2)N(S(=O)(=O)c2ccc(C)cc2)[C@H]1c1ccccc1,-1.27
8,COC(=O)[C@@]1(Cc2ccc(OC)cc2)[C@H]2c3cc(C(=O)N(C)C)n(Cc4ccc(C)c(F)c4F)c3C[C@H]2CN1C(=O)c1ccccc1,0.491
9,CCCC=C(CCC)[C@@H](NS(=O)(=O)c1ccc(-c2ccccc2)cc1)c1ccc(C(=O)OC)cc1,-1.51
10,CCOC(=O)[C@H]1C/C=C/C[C@H](C(=O)OCC)C(=O)O[C@H]2[C@@H](OC)O[C@H](CO)[C@@H](OC(=O)Nc3ccc(Br)cc3)[C@@H]2OC1=O,-2.37
11,C=C[C@H](OC)[C@@H](OC(=O)Nc1ccc(SC)cc1)c1ccc(O)c(F)c1,-1.68
12,COCCOC(=O)N1C(=O)[C@@]2(c3cc(C#CCNC(N)=O)ccc31)[C@H](c1ccc(OCCO)cc1)N1[C@H](c3ccccc3)[C@H](c3ccccc3)OC(=O)[C@H]1[C@@H]2C(=O)N1CCCCCCC1,0.501
13,CN(C)c1ccc(C(O)C2C=CC3C(=O)NC(=O)C3N2Nc2ccc(Cl)cc2Cl)cc1 (stereo unspecified),-1.06
14,COCCOC(=O)N1C(=O)[C@@]2(c3cc(C#CCC(C(=O)OC)C(=O)OC)ccc31)[C@H](C(=O)N1CCN(c3ncccn3)CC1)[C@H]1C(=O)O[C@H](c3ccccc3)[C@H](c3ccccc3)N1[C@@H]2c1ccc(O)cc1,-1.38
15,COCCOC(=O)N1C(=O)[C@@]2(c3ccccc31)[C@H](C(=O)N1CCc3cc(OC)c(OC)cc3C1)[C@H]1C(=O)O[C@H](c3ccccc3)[C@H](c3ccccc3)N1[C@@H]2c1ccccc1OCCO,-0.0822
16,CC(C)=C1C(=O)C(c2ccccc2)=C2CN3C(=O)N(CCc4ccccc4)C(=O)[C@]3(Cc3ccccc3)[C@H]21,0.927
17,CO[C@H]1COC(=O)CC=C[C@H](C)COC(=O)[C@@H](OCc2ccccc2)C=C[C@@H]1C,-1.39
18,[N-]=[N+]=NCc1ccccc1C[C@@]1(C(=O)N2CCOCC2)N=C(c2ccc(OCCCO)cc2)O[C@@H]1c1ccccc1N=[N+]=[N-],-0.39

# Test: S. cerevisiae growth modulation with rapamycin, primary screen, strain BY4716, OD600, 96 h (AID 1091)
# Details: higher = more signal, called active from +8 up or from −8 down
row,Compound,z-score
1,CO[C@@H]1COC(=O)CC=C[C@@H](C)[C@H](OC)COC(=O)CC=C[C@H]1C,-0.891
2,O=C1O[C@H](c2ccccc2)[C@H](c2ccccc2)N2[C@H]1[C@@H](C(=O)Nc1nc3ccccc3s1)[C@]1(C(=O)Nc3ccc(C#CC4(O)CCCCCC4)cc31)[C@H]2c1ccc(O)cc1,0.439
3,O=C1O[C@@H](c2ccccc2)[C@@H](c2ccccc2)N2[C@@H](c3ccccc3OCCO)[C@]3(C(=O)Nc4ccc(C#CC5=CCCCC5)cc43)[C@@H](C(=O)O)[C@H]12,0.341
4,O=C1O[C@@H](c2ccccc2)[C@@H](c2ccccc2)N2[C@@H](c3ccc(O)cc3)[C@]3(C(=O)Nc4ccccc43)[C@@H](C(=O)N3CCN(c4ncccn4)CC3)[C@H]12,1.98
5,C[N+](C)(C)CCCCNC(=O)[C@@H]1C[C@@H]2C(=O)N3CCC[C@H]3C(=O)N2[C@@H]1c1cccc(OCCO)c1,-2.42
6,C=CC[C@@]1(C(=O)N2CCOCC2)N=C(c2ccc(OCCCO)cc2)O[C@@H]1c1ccccc1,0.352
7,CCC#CCN(Cc1ccccc1Br)[C@H](/C=C/c1ccccc1)[C@@H](O)Cc1ccccc1,1.12
8,O=C(NCc1ccccc1)c1ccc(Br)cc1[N+](=O)[O-],-0.778
9,CC(C)N1CC=CC23O[C@@H]4/C=C\CCCOC(=O)C4[C@H]2C(=O)N(CCCCCO)[C@@H]3C1=O (stereo partly specified),-0.693
10,O=C1OCC=C[C@H]2OC34C=CCN(Cc5ccccc5)C(=O)[C@H]3N(CCO)C(=O)[C@@H]4[C@@H]12 (stereo partly specified),-1.17
11,O=C1O[C@H](c2ccccc2)[C@H](c2ccccc2)N2[C@H]1[C@@H](C(=O)NC[C@H](O)c1ccccc1)[C@]1(C(=O)Nc3ccc(C#CC4=CCCCC4)cc31)[C@H]2c1ccc(OCCO)cc1,4.01
12,COc1ccc(-c2ccccc2[C@@H]2N[C@H](C(=O)O)CC[C@H]2C)cc1,0.492
13,CCOC(=O)C[C@H]1[C@H](OC(=O)c2cc3ccccc3oc2=O)[C@@H](NC(=O)C2CCCCC2)c2cc(OCCCO)ccc2N1C(=O)c1ccc2ccccc2n1,1.29
14,NC(=O)NCC#Cc1ccc2c(c1)[C@]1(C(=O)N2)[C@H](C(=O)N2CCCCCCC2)[C@H]2C(=O)O[C@H](c3ccccc3)[C@H](c3ccccc3)N2[C@@H]1c1ccccc1OCCO,1
15,Cc1ccc(N2C(=O)c3ccccc3[C@@H](C(=O)NCc3ccccc3)[C@@H]2c2ccc(CO)cc2)nc1,0.76
16,COC(=O)C(CC#Cc1ccc2c(c1)[C@]1(C(=O)N2)[C@H](C(=O)N2CCCCCCC2)[C@H]2C(=O)O[C@H](c3ccccc3)[C@H](c3ccccc3)N2[C@@H]1c1ccc(O)cc1)C(=O)OC,0.702
17,COc1ccc([Si](C)(C)[C@@H]2[C@@H](CCO)O[C@]3(C(=O)N(Cc4ccc(NC(=O)[C@H](C)O)cc4)c4ccccc43)[C@H]2C)cc1,14.8 (active)

row,Compound,z-score
1,C=CCNC(=O)[C@@H]1[C@H]2C(=O)O[C@H](c3ccccc3)[C@H](c3ccccc3)N2[C@H](c2ccc(OCCO)cc2)[C@@]12C(=O)N(C(=O)OCCOC)c1ccc(C#CC3(O)CCCCCC3)cc12,3.24
2,CC1CC/C=C\[C@H]2OC34C=CCN(Cn5nnc6ccccc65)C(=O)[C@H]3N(C(C)CO)C(=O)[C@@H]4C2C(=O)O1 (stereo partly specified),0.272
3,COc1ccc([Si](C)(C)[C@H]2[C@H](CC(=O)N(CCO)Cc3ccccc3)O[C@@]3(C(=O)N(C)c4ccccc43)[C@@H]2C)cc1,-0.712
4,CO[C@H]1COC(=O)[C@H](CCSC)NC(=O)CC=C[C@@H](C)COC(=O)[C@@H](OCc2ccccc2)C=C[C@@H]1C,0.97
5,C=CCOC(=O)[C@@H]1[C@H]2C(=O)O[C@H](c3ccccc3)[C@H](c3ccccc3)N2[C@H](c2ccc(OCCOC(=O)[C@H]3C[C@H]4C(=O)N[C@@H](CCCCNC(C)=O)C(=O)N4[C@H]3c3ccc(O)cc3)cc2)[C@@]12C(=O)Nc1ccc(I)cc12,4.48
6,O=[N+]([O-])c1ccc(C[n+]2ccc3ccc(O)cc3c2)o1,-0.5
7,COCCOC(=O)N1C(=O)[C@@]2(c3cc(C#CC4=CCCCC4)ccc31)[C@H](C(=O)NC[C@H](O)c1ccccc1)[C@H]1C(=O)O[C@H](c3ccccc3)[C@H](c3ccccc3)N1[C@@H]2c1ccccc1OCCO,4.71
8,CCOC(=O)C1=CC[C@@H](c2ccc(-c3ccc(OCc4ccccc4)cc3)c(OC)c2)N(S(=O)(=O)c2ccc(C)cc2)[C@H]1c1ccccc1,3.66
9,COC(=O)[C@@]1(Cc2ccc(OC)cc2)[C@H]2c3cc(C(=O)N(C)C)n(Cc4ccc(C)c(F)c4F)c3C[C@H]2CN1C(=O)c1ccccc1,0.972
10,CCCC=C(CCC)[C@@H](NS(=O)(=O)c1ccc(-c2ccccc2)cc1)c1ccc(C(=O)OC)cc1,0.284
11,CCOC(=O)[C@H]1C/C=C/C[C@H](C(=O)OCC)C(=O)O[C@H]2[C@@H](OC)O[C@H](CO)[C@@H](OC(=O)Nc3ccc(Br)cc3)[C@@H]2OC1=O,31.7 (active)
12,C=C[C@H](OC)[C@@H](OC(=O)Nc1ccc(SC)cc1)c1ccc(O)c(F)c1,0.887
13,COCCOC(=O)N1C(=O)[C@@]2(c3cc(C#CCNC(N)=O)ccc31)[C@H](c1ccc(OCCO)cc1)N1[C@H](c3ccccc3)[C@H](c3ccccc3)OC(=O)[C@H]1[C@@H]2C(=O)N1CCCCCCC1,3.94
14,CN(C)c1ccc(C(O)C2C=CC3C(=O)NC(=O)C3N2Nc2ccc(Cl)cc2Cl)cc1 (stereo unspecified),0.789
15,COCCOC(=O)N1C(=O)[C@@]2(c3cc(C#CCC(C(=O)OC)C(=O)OC)ccc31)[C@H](C(=O)N1CCN(c3ncccn3)CC1)[C@H]1C(=O)O[C@H](c3ccccc3)[C@H](c3ccccc3)N1[C@@H]2c1ccc(O)cc1,0.921
16,COCCOC(=O)N1C(=O)[C@@]2(c3ccccc31)[C@H](C(=O)N1CCc3cc(OC)c(OC)cc3C1)[C@H]1C(=O)O[C@H](c3ccccc3)[C@H](c3ccccc3)N1[C@@H]2c1ccccc1OCCO,5.51
